# Screening data from PubChem BioAssay.
# TEAD-YAP inh: TEAD-YAP interaction inhibition | HEK-TIYL cells, TEAD-Gal4/YAP UAS-luciferase luminescence | inhibition, % at 9.12 µM | 1.4% of 640,000 active | AID 1259422; in the data active means inhibition above about 32%
# FBW7 act: activators of human E3 ligase FBW7 | Q969H0 | AlphaScreen FBW7–phospho-cyclin E peptide binding, activator screen | normalized activity (activation), % at 26.1 µM | 0.13% of 650,000 active; in the data active means normalized activity above about 1.9%;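 further: purified mutant Fbw7 with reduced substrate affinity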
# Target sequence (Q969H0 whole entry, looked up): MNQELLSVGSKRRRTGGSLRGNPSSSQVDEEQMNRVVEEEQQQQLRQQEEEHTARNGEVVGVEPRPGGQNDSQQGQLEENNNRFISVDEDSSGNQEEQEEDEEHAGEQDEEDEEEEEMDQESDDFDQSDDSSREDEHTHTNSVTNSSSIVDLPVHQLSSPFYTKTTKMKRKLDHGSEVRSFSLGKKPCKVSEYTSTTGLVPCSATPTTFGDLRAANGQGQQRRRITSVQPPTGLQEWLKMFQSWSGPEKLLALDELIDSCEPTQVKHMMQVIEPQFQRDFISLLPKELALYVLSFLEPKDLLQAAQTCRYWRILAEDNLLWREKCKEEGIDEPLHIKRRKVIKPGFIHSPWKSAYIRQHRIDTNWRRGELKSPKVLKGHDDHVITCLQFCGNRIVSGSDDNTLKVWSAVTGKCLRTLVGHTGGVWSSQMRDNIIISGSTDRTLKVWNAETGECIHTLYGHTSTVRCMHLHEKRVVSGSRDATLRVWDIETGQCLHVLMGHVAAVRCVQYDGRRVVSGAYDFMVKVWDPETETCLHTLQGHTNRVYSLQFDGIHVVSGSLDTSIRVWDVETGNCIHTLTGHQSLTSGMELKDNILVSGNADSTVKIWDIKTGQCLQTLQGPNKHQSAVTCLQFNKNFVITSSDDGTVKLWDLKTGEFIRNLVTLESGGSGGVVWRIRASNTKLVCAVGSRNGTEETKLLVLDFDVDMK
# GPR151 activ: activates the human receptor GPR151; Q8TDV0; PathHunter beta-arrestin GPR151 cells, luminescence; activation, % at 11.2 µM; 1% of 650,000 active; AID 1508602; in the data active means activation above about 4.9%
# MITF primary: human MITF inhibition, primary screen; O75030; AlphaScreen MITF homodimerization, bead proximity signal; inhibition, % at 2.6 µM; 0.91% of 650,000 active; AID 1259374; in the data active means inhibition above about 50%
# MITF confirm: confirmation of human MITF inhibitors; shares compounds with MITF primary; AlphaScreen MITF homodimerization, biotin/His-MITF beads; inhibition, % at 2.6 µM; 16% of 4,700 active; AID 1259372;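 active means inhibition above a cutoff derived from the DMSO control wells, cut at about 28% in these data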;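 further: inhibitors lower the bead chemiluminescence by keeping MITF from dimerizing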
# AlphaScreen intf2: AlphaScreen optical interference, counter-screen; shares compounds with MITF primary; LysRS AlphaScreen counterscreen, signal interference, triplicate; inhibition, % at 2.6 µM; 7.6% of 4,700 active;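 active means inhibition above a cutoff derived from the DMSO control wells, cut at about 30% in these data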
# GPR151 conf act: human GPR151 activation, confirmation screen | shares compounds with GPR151 activ | GPR151 PathHunter beta-arrestin cells, luminescence, 90 min; % of EA-reagent control over plate median | activation, % at 11.2 µM | 6,700 tested, under 10 active | AID 1508609;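 active means mean percent activation across replicates above the confirmation screen cutoff of 4.91%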
# GPR119 ag: counter-screen for GPR151 activators: effect on human GPR119; shares compounds with GPR151 activ; GPR119 PathHunter beta-arrestin cells, luminescence, 90 min; 0 = compound-well median, 100 = enzyme-acceptor control; activation, % at 11.2 µM; AID 1508611; 0.3% of 6,700 active;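 active means mean percent activation in the counterscreen above 29.09%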;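 further: counterscreen on off-target GPR119 to flag nonselective hits from the GPR151 activator screen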
# A number is an active result; - = inactive; . = no result shown. An excerpt weighted towards active compounds, which were near 3.4% of everything screened.
SMILES,TEAD-YAP inh,FBW7 act,GPR151 activ,MITF primary,GPR151 conf act,GPR119 ag,others
COc1cccc(OC)c1C(=O)NCc1nc(-c2ccc(Cl)cc2)no1,-,-,8.0,-,-,-,
c1ccc2cc(CN3CCN(Cc4c[nH]c5ccccc45)CC3)ccc2c1,-,-,-,-,.,.,
Cc1ccc(OCCCN2CCN(C)CC2)c([N+](=O)[O-])c1,-,-,5.2,76,-,-,MITF confirm=-;AlphaScreen intf2=-
COc1ccc(-c2nc3n(n2)C(c2ccc(OC)cc2OC)C(C(N)=O)=C(C)N3)cc1 (stereo unspecified),-,-,7.4,-,-,-,
C=CCC1(CC=C)CCCCN1C(=O)CC1C(=O)NCCN1Cc1ccoc1 (stereo unspecified),-,-,6.4,80,-,-,MITF confirm=-;AlphaScreen intf2=-
CCN1CCN(CCOc2ccc(Cl)c(C)c2C)CC1,-,-,7.7,75,-,-,MITF confirm=-;AlphaScreen intf2=-
c1cnc2nc(SCc3cn4ccccc4n3)[nH]c2c1,-,-,6.8,68,-,-,MITF confirm=-;AlphaScreen intf2=-
COC(=O)CNC(=O)c1cccc([N+](=O)[O-])c1C,-,-,-,-,.,.,
CCc1ccc(CN2CCN(Cc3ccc4c(c3)c3ccccc3n4CC)CC2)cc1,-,-,5.8,70,-,-,MITF confirm=-;AlphaScreen intf2=-
O=C(Nc1ccc(S(=O)(=O)N2CCCCCC2)cc1)C(Cl)(Cl)Cl,-,-,6.7,-,-,-,
COc1ccc(CN2CCN(Cc3cc(OC)cc(OC)c3)CC2)cc1,-,-,17,77,-,-,MITF confirm=-;AlphaScreen intf2=-
COCCCN1C(=O)c2ccccc2CC1(C)C(=O)NC1CCCCCCC1 (stereo unspecified),-,-,-,-,.,.,
O=C(NCc1ccccc1)C(=O)NCc1cccnc1,-,-,-,-,.,.,
CCOc1ccc(C2C(C#N)=C(N)OC3=C2C(=O)CC(C)(C)C3)cc1 (stereo unspecified),-,-,8.0,-,-,-,
CCOc1ccccc1OCCN1CCOCC1,-,-,-,-,.,.,
FC(F)(F)c1ccc(Cn2cnc3c(NC4CCN(Cc5ccccc5)CC4)nc(Nc4ccc(C(F)(F)F)cc4)nc32)cc1,-,-,5.9,-,-,-,
S=C1Nc2ccccc2C2CC=NN12 (stereo unspecified),-,-,5.7,-,-,-,
Nc1cc(=O)[nH]c(SCC(=O)N2CCN(C(c3ccccc3)c3ccccc3)CC2)n1,-,-,9.4,-,-,-,
C=CCC(O)(CC=C)C(C)NC(=O)C1CC(Cc2cccc(Cl)c2)=NO1 (stereo unspecified),-,-,11,-,-,-,
COc1ccc(CN2CCOCC2)c(OC)c1,-,-,-,-,.,.,
CCc1c(C)sc2nc(C(C)C)n3c(=O)[nH]nc3c12,-,-,-,-,.,.,
CC1CCCCC1NC(=O)C1c2ccccc2C(=O)N(C)C1c1cccs1 (stereo unspecified),-,-,7.5,-,-,-,
Cc1ccccc1OCCOCCn1cnc2ccccc21,-,-,4.9,71.9,-,-,MITF confirm=-;AlphaScreen intf2=-
CCCCNC(=O)CC1Nc2c3ccccc3nc(=S)n2C1=O (stereo unspecified),-,-,9.6,-,-,-,
CCCN1CCN(C(=S)NCCc2ccc(OC)c(OC)c2)CC1,-,-,5.5,-,-,-,
SMILES,TEAD-YAP inh,FBW7 act,GPR151 activ,MITF primary,GPR151 conf act,GPR119 ag,others
CC[n+]1cccc2ccc3cccnc3c21,-,-,-,-,.,.,
COc1cc(OC)c(C(=O)OCC(=O)NC(N)=O)cc1OC,-,-,-,-,.,.,
CC(C)CCNC(=O)c1noc2c1COc1ccccc1-2,-,-,6.6,-,-,-,
Cc1cc(C)n2nc(C(=O)N/N=C/c3cc([N+](=O)[O-])ccc3O)nc2n1,-,-,5.8,-,-,-,
CCOC(=O)C1(CC2CCCCO2)CCN(C(=O)CSc2ncccn2)CC1 (stereo unspecified),-,-,4.9,-,-,-,
CCOCCOC(=O)c1[nH]c2c(c1C)C(=O)CC(c1ccc(OCC)cc1)C2 (stereo unspecified),-,-,-,-,.,.,
COc1ccc(NC(=O)N2Cc3ccccc3CC2S(C)(=O)=O)cc1Cl (stereo unspecified),-,-,-,-,.,.,
CN(C)c1ccc(/C=C2\C(=O)ON=C2c2ccccc2)cc1[N+](=O)[O-],-,-,5.8,72,-,-,
COC(=O)c1ccc(-n2nnnc2SCC(=O)N2CCOCC2)cc1,-,-,4.9,-,-,-,
CC(C(=O)NCc1ccco1)N1CCN(C)CC1 (stereo unspecified),-,-,-,-,.,.,
CSc1nnc(NC(=O)Cc2ccccc2)s1,-,-,-,-,.,.,
Cc1csc(Nc2ccccc2)[n+]1CC(O)c1ccc([N+](=O)[O-])cc1 (stereo unspecified),-,-,6.3,-,-,-,
O=[N+]([O-])c1cccc(CNc2cccc(F)c2)c1,-,-,10.6,-,-,-,
OCCCNc1ncnc2sc(-c3ccccc3)cc12,-,-,-,-,.,.,
Cc1ccc(S(=O)(=O)N(Cc2ccc(Cl)cc2Cl)c2nnc(C)s2)cc1,-,-,-,-,.,.,
CCOc1ccc(OCC(=O)Nc2ccc(OC)cc2[N+](=O)[O-])cc1,-,-,-,-,.,.,
COC(=O)c1c(NC(=O)c2ccc3c(c2)OCO3)sc(C)c1C,-,-,-,-,.,.,
O=C(CCn1c(=S)[nH]c2cc3c(cc2c1=O)OCO3)NCc1cccc(Cl)c1,-,-,-,-,.,.,
NC(=O)C1CCCN1c1nc(-c2cccs2)nc2ccccc12 (stereo unspecified),-,-,-,-,.,.,
Ic1cccc(C2Nc3ccccc3C(c3ccccc3)(c3ccccc3)O2)c1 (stereo unspecified),-,-,-,-,.,.,
O=C1OC(/C=C/c2cccc(Cl)c2Cl)=NC/1=C\c1ccccc1C(F)(F)F,-,-,5.8,-,-,-,
Oc1ccc(-c2nc3cc4sc(-c5ccc(O)cc5)nc4cc3s2)cc1,-,-,-,-,.,.,
O=C(Nc1cc(F)ccc1F)C1CCCN(c2ncnc3c2nc2n3CCCCC2)C1 (stereo unspecified),-,-,8.0,-,-,-,
NC(Cc1cc(I)c(Oc2ccc(O)c(I)c2)c(I)c1)C(=O)O (stereo unspecified),-,-,6.4,-,-,-,
Cc1ccn2cc(-c3ccc(NC(=O)c4ccc(Br)cc4)cc3)nc2n1,-,-,5.8,-,-,-,
